# Data published in PubChem BioAssay AID493242 (Broad Institute, 2011).
# Potency and affinity values are given separately. Calls of active or inactive are those of the source. Entries that show only a call come without a potency. How the calls were made is not given here.
# Target: Replicative DNA helicase DnaB (Mycobacterium tuberculosis (strain ATCC 25618 / H37Rv)) (UniProt P9WMR3)
# Experiment: Replicative DNA helicase DnaB intein splicing, Mycobacterium tuberculosis, inhibitor dose response, secondary (AID 493242)
# Details: DnaB intein splicing assay, plate reader; series mostly up to 35 µM
# Sequence of Replicative DNA helicase DnaB (Mycobacterium tuberculosis (strain ATCC 25618 / H37Rv)) (P9WMR3 whole entry, looked up): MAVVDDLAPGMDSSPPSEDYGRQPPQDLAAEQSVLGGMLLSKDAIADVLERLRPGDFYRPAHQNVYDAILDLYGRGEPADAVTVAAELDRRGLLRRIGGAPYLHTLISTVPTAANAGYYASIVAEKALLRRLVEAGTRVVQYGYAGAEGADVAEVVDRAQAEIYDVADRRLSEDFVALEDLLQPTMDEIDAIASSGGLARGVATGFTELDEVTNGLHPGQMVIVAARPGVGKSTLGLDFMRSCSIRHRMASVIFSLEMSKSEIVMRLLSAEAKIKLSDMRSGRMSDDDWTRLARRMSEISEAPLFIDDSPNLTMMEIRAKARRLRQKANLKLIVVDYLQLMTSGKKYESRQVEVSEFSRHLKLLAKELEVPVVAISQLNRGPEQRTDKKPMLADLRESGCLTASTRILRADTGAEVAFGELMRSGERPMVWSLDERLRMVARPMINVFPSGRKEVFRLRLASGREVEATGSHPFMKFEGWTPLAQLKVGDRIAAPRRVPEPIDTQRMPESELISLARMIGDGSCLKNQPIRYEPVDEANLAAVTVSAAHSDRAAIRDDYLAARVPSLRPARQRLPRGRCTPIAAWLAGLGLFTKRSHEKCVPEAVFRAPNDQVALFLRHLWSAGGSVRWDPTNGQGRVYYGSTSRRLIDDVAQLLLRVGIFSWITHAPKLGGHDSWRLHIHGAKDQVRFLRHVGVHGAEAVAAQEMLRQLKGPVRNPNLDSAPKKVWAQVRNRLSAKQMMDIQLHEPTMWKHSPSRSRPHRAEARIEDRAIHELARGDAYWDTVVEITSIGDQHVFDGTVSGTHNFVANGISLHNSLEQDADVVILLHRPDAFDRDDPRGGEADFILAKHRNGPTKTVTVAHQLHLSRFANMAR
compound,measurement,value
Nc1cn(-c2ccccc2)nc1-c1ccc(F)cc1,outcome,inactive
